JMJD2A Tudor = JMJD2A Tudor domain (human) inhibition. O75164. AlphaScreen JMJD2A-Tudor / H3K4me3 peptide binding. Potency, µM (doses to about 114 µM), for inactives: top-dose activity change, negative = inhibition, usual class: inhibitors. actives 4.4% (n = 390,000). AID 504339; also: potency is read from the fitted curve at half-maximal effect; % is scaled to controls: 0 for no effect and ±100 for the full control effect; nearly all actives have a fitted effect of over 50% in size
BAZ2B inh = BAZ2B (human) inhibition. Q9UIF8. AlphaScreen BAZ2B-H3K14Ac peptide displacement. Potency, µM (series often up to 114 µM), for the others: at the top dose activity change, negative = inhibition, most hits filed as inhibitors. actives 4.4% (n = 360,000); also: potency is read from the fitted curve at half-maximal effect; % is scaled to controls: 0 for no effect and ±100 for the full control effect; nearly all actives have a fitted effect of over 60% in size
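Multi-concentration screen (max 110 uM) measuring displacement of acetylated histone H3 peptide from BAZ2B by AlphaScreen, using 50 nM protein, 50 nM peptide and 10 ug/mL streptavidin donor plus Ni-chelate acceptor beads.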
HP1b chromo inh = blocks HP1-beta chromodomain binding to methylated histone tails; P83916; AlphaScreen HP1-beta / biotin-H3K9me3 peptide binding; Potency, µM (doses to about 114 µM), without a hit: top-dose activity change, negative = inhibition, most hits filed as inhibitors; actives 0.56% (n = 390,000); AID 540317; also: potency is read from the fitted curve at half-maximal effect; nearly all actives have a fitted effect of over 70% in size
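AlphaScreen: HP1-beta (50 nM) preformed 30 min with biotin-H3(1-18)K9me3 peptide (50 nM) in PBS pH 7.4, 0.01% Tween-20. Compound added for 30 min at RT, then streptavidin donor/nickel chelate acceptor beads (10 ug/mL) for 30 min.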
PI5P4Ka inh = blocks human PI5P4K alpha kinase activity; PI5P4Kalpha enzyme, ADP-Glo luminescence, 60 min; stronger effect = lower value; P48426; actives 1.2% (n = 330,000); max response, %; active = max response of -50% or lower; inconclusive = between -30% and -50%; inactive = -30% or higher; also: value at the top dose of about 77 µM; % is scaled to controls: 0 for no effect and ±100 for the full control effect
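qHTS, 1536-well: enzyme/substrate mix, compound by pin tool, 5 microM ATP final; RT 60 min; ADP-Glo reagents 1 (45 min) then 2 (30 min); luminescence.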
GCN5L2 inh = GCN5L2 (KAT2A) acetyltransferase inhibition; Potency, µM (titrated, usually from 58.9 µM), for inactives: at the top dose activity change, negative = inhibition, usual class: inhibitors; GCN5L2 HAT assay, ThioGlo1 CoA-SH fluorescence; actives 0.21% (n = 390,000); Q92830; also: potency is read from the fitted curve at half-maximal effect; % is scaled to controls: 0 for no effect and ±100 for the full control effect
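Titration-based screen in which CoA formation is detected via maleimide probe ThioGlo1 (50uM) turning fluorescent on thiol reaction; substrates H3(1-25) 75uM and acetyl-CoA 70uM, GCN5L2 20nM, 20 min incubation at room temperature.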
PLK1 PBD inh = PLK1 (human) polo-box domain binding inhibition; P53350; Plk1 PBD binding of FITC phosphopeptide, fluorescence polarization; Potency, µM, without a hit: max response, negative = inhibition, hits mostly inhibitors; actives 2.8% (n = 360,000); also: potency is read from the fitted curve at half-maximal effect; series mostly up to about 57 µM; % is scaled to controls: 0 for no effect and ±100 for the full control effect; nearly all actives have a fitted effect of over 65% in size
Starred values were filed as active, the others as inactive; ? = inconclusive; · = no result given; [ ] = remark or other dose. Rows were chosen to be rich in hits. Some 7% of all compounds tested hit in one or more screens of this group. Unless noted, calls follow the shape of the dose curve; as a rule, active = well fitted curve in the direction sought with a large enough effect; inconclusive = small, poorly fitted or top-dose-only effect, or another doubt; inactive = no such curve, though single readings can be large; an effect the other way counts as inactive or inconclusive.

SMILES	JMJD2A Tudor	BAZ2B inh	HP1b chromo inh	PI5P4Ka inh	GCN5L2 inh	PLK1 PBD inh
CC(=C/c1ccco1)/C=N/NC(=O)c1ccncc1	-12%	-23%	21%	2	?	1%
Cc1nc(N2CCN(C)CC2)c2nnn(Cc3ccccc3)c2n1	-5%	·	55%	·	·	·
COC(=O)c1ccccc1NC(=O)Cn1c(=O)n(-c2ccc(Cl)cc2)c(=O)c2c(C)c(C)sc21	2%	4%	28%	·	2%	·
CC(=O)Nc1ccc(SCC(=O)NC(=O)c2ccc(S(=O)(=O)N(C)C)cc2)cc1	-16%	·	36%	-30	-3%	11µM*
Nc1c(Cl)cc(C2=NCCn3c2c2ccccc2[n+]3[O-])cc1Cl	3.5µM*	?	45%	0	-3%	0%
CC(=O)c1ccc(N2CCN(C(=O)c3cc(S(=O)(=O)N4CCOCC4)ccc3C)CC2)cc1	-16%	·	24%	3	-3%	-3%
O=[N+]([O-])c1cc(CN2CCOCC2)c2cccnc2c1O	7.9µM*	3.2µM*	24%	-73*	?	?
CN(C)C(CNC(=O)C1CCN(S(=O)(=O)c2ccccc2)CC1)c1ccccc1 (stereo unspecified)	-7%[11.4 µM]	2%	13%	5	-10%	34µM*
CCN(CC)C(=O)C1=C(C)N(CCCN2CCCC2=O)C(=O)C(CC(=O)NCc2cccc3ccccc23)C1 (stereo unspecified)	·	·	·	8	·	-9%
COc1ccc(CCNC(=O)CCNC(=O)N2CC(=O)Nc3ccccc32)cc1	?	8%	10%	-2	5%	21µM*
COc1ccccc1N1CCN(/N=C/c2ccc(OC)c(OC)c2OC)CC1	?	32µM*	-2%	1	4%	-8%
CC(NC(=O)Cc1ccc(-c2ccccc2)cc1)c1ccccc1 (stereo unspecified)	-10%	1%	?	-15	4%	27µM*
O=C(C1CC=CCC1)N1CCN(C(=O)C2CC=CCC2)CC1 (stereo unspecified)	4%[11.4 µM]	10%	-14%	-5	-2%	30µM*
Cc1cccc(NC(=S)NC(=O)c2cc(-c3ccccc3)nc3ccccc23)c1	-27%	-39%	-20%	1	-16%	-10%
Cc1nc2ccc(S(=O)(=O)NC(C(=O)N3CCC(C)CC3)C(C)C)cc2s1 (stereo unspecified)	-19%	6%	29%	3	-5%	-6%
CC(=O)Nc1ccc(NC(=O)CSc2nnc(NC(=O)C3CC(=O)N(c4ccc(F)cc4)C3)s2)cc1 (stereo unspecified)	-1%	-14%	27%	-12	-2%	-10%
Cc1cc(Cl)ccc1N=c1ssnc1Cl	79µM*	8.9µM*	22µM*	-53*	28µM*	1.5µM*
CCOC(=O)c1c(N)ssc1=S	?	?	?	·	-15%	6.7µM*
Cc1ccc(C(=O)c2oc3ccccc3c2NC(=O)COc2ccccc2C)cc1	3%	3%	38%	·	0%	·
CC(C)Oc1ccc(C(=O)Nc2c3c(nn2C(C)(C)C)CS(=O)(=O)C3)cc1	-5%	-10%	48%	-5	-5%	-2%
COc1ccc(C(OC(=O)c2ccco2)C(=O)NC(C)(C)C)cc1 (stereo unspecified)	-2%[57.1 µM]	-5%	14%	-3	5%	-5%
Cc1cccc(C(C)(C)C)c1OCCOCCN1CCCC1	2.2µM*	-28%	-49%	9	-2%	-9%
CCCCn1c(SCC(=O)c2ccc3c(c2)OCCO3)nnc1-c1ccoc1C	?	89µM*	-3%	-7	-12%	-26%
COc1ccccc1-c1nc2c(c(SCc3ccc(F)cc3Cl)n1)Cc1c(CO)cnc(C)c1O2	-10%	-10%	33%	·	3%	·
Nc1ccccc1N=c1ssnc1Cl	?	50µM*	-13%	?	28µM*	4.7µM*
SMILES	JMJD2A Tudor	BAZ2B inh	HP1b chromo inh	PI5P4Ka inh	GCN5L2 inh	PLK1 PBD inh
S=c1[nH]nc(Cc2ccccc2)n1Cc1ccco1	4µM*	-4%	-19%	·	6%	-16%
CCCS(=O)(=O)N1CCN(Cc2ccccc2C(F)(F)F)CC1	20µM*	-111%	?	·	0%	-1%
O=C(NCc1ccccc1)Nc1nnc([C@@H]2C[C@H](O)[C@@H](CO)O2)s1	·	·	·	7	·	2%
CCOc1ccc(S(=O)(=O)NC(Cc2cnc[nH]2)C(=O)O)cc1 (stereo unspecified)	16µM*	-14%	-5%	8	-1%	-12%
O=c1[nH]c(=S)[nH]c2scc(-c3ccc(Br)cc3)c12	-22%	·	-14%	-55*	·	27µM*
Cc1cc(C(=O)NCCCn2ccnc2)sc1-c1ccccc1	?	50µM*	-4%	·	0%	-25%
O=C(/C=C/c1cccc(C(F)(F)F)c1)NNC(=O)c1ccncc1	-12%	-4%	26%	0	-9%	-15%
COc1cc(/C(C)=N/N2CCN(Cc3ccc(C)cc3)CC2)ccc1O	-23%	0%	8%	-1	-3%	-13%
Cc1cccc(-c2cc3nc(C)cc(C)n3n2)c1	-42%	16%	9%	-3	-5%	21µM*
Cn1nc(C(=O)N2CCCC2)c2ccccc2c1=O	-14%	4%	8%	·	-18%	-8%
CCc1cccc(C)c1NS(=O)(=O)c1cc2[nH]c(=O)c(=O)[nH]c2cc1C	-2%	5%	32%	·	-1%	·
COc1cccc(C(=O)NCCSCc2ccccc2Cl)c1	5%	2%	46%	-2	-3%	-13%
S=c1[nH]ncn1-c1ccccn1	20µM*	?	?	1	-6%	-13%
CCc1cccc(-n2nnc(-c3nc(-c4ccccc4Cl)no3)c2N)c1	-20%	-17%	-2%	·	0%	·
